In all, about 16,000 sequences were measured (“e-score”: median about -0.044, highest 2% from about 0.38 on). Only a selection was taken, and the highest values are over-represented in it overall.
Biological target: T1, GST-NbGlk1(82-244) (Nicotiana benthamiana)
T1 chain: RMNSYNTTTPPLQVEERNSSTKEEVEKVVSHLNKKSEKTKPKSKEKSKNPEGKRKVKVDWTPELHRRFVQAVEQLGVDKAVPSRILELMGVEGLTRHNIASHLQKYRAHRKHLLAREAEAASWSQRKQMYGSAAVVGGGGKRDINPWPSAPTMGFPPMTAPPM
Test: protein-binding microarray; NbGlk1 is a Golden2-like transcription factor of Nicotiana benthamiana; high values mean tight binding
Details: protein: recombinant; tags: GST (pTH6838); dsDNA, one strand shown

Sequence | binding signal
ATCTAGTA | 0.316 ± 0.0615 E-score
AGATATAC | 0.241 ± 0.00443 E-score
ATCCTGCA | 0.261 ± 0.126 E-score
ATAATCGA | 0.216 ± 0.00243 E-score
CAATCTGA | 0.375 ± 0.0502 E-score
ACCAAGAT | 0.289 ± 0.0649 E-score
AAGGGATT | 0.3179 ± 0.00237 E-score
AAAATAAA | 0.218 ± 0.15 E-score
AGAATCTA | 0.48 ± 0.00879 E-score
AATCTTTA | 0.352 ± 0.0119 E-score
AGATACCA | 0.204 ± 0.131 E-score
AACGGATA | 0.215 ± 0.0275 E-score
ATTTTCAG | 0.282 ± 0.0614 E-score
ATTCTCCC | 0.255 ± 0.0215 E-score
ACCGAATC | 0.363 ± 0.0171 E-score
AATATAGA | 0.271 ± 0.00595 E-score
AGAAATCG | 0.338 ± 0.0619 E-score
AGTAAAAT | 0.292 ± 0.0131 E-score
ATCTACAC | 0.34 ± 0.0325 E-score
AGAAATCC | 0.464 ± 0.00886 E-score
CACGTATC | 0.216 ± 0.0457 E-score
ATCCGCTG | 0.261 ± 0.0225 E-score
ATCTTGAA | 0.286 ± 0.0202 E-score
ATTATCCG | 0.279 ± 0.01 E-score
AATCAATT | 0.213 ± 0.116 E-score

Sequence | binding signal
ATCTTTCA | 0.247 ± 0.0983 E-score
AAGAGATA | 0.309 ± 0.0135 E-score
ATCTTAAA | 0.272 ± 0.0208 E-score
ATAGTAGA | 0.201 ± 0.11 E-score
AATCAAAT | 0.297 ± 0.0152 E-score
AATTACGT | 0.26 ± 0.0756 E-score
AAATCAAT | 0.31 ± 0.0292 E-score
AAAATCCC | 0.41 ± 0.0189 E-score
ATTACGCA | 0.355 ± 0.0219 E-score
AATCGTAT | 0.339 ± 0.0131 E-score
AAATATGA | 0.226 ± 0.0549 E-score
CAATCGGA | 0.227 ± 0.013 E-score
ATATATCC | 0.262 ± 0.0686 E-score
AAATTACG | 0.317 ± 0.00783 E-score
ACTAAAAT | 0.281 ± 0.0324 E-score
ACAATCTC | 0.373 ± 0.047 E-score
AATTTATA | 0.264 ± 0.104 E-score
ACGCAATC | 0.4798 ± 0.00123 E-score
AACGGAAT | 0.285 ± 0.0635 E-score
ATCTACTA | 0.341 ± 0.0266 E-score
AAGATCAG | 0.222 ± 0.0847 E-score
ATTCCACC | 0.235 ± 0.0237 E-score
AAAAGATT | 0.388 ± 0.0102 E-score
CAATCAAA | 0.214 ± 0.036 E-score
ATCCTTAC | 0.266 ± 0.0362 E-score

Sequence | binding signal
ACGGATTG | 0.277 ± 0.0929 E-score
CAGAATTC | 0.234 ± 0.013 E-score
CAAGATAC | 0.263 ± 0.0221 E-score
ATTACTTA | 0.22 ± 0.00767 E-score
ATCTGGAC | 0.346 ± 0.0997 E-score
ATAAAAAT | 0.292 ± 0.0292 E-score
CAATCCAA | 0.298 ± 0.0654 E-score
AATCCGTC | 0.39 ± 0.0333 E-score
ACCAATAT | 0.204 ± 0.0315 E-score
AATCTTGA | 0.3773 ± 0.0026 E-score
ACGCGATA | 0.252 ± 0.00347 E-score
ACGATTAC | 0.407 ± 0.0433 E-score
ATATATCA | 0.276 ± 0.0382 E-score
AATCGCAT | 0.274 ± 0.0414 E-score
AGATTCGA | 0.389 ± 0.00837 E-score
AATCTAAT | 0.412 ± 0.0116 E-score
AAAATTTT | 0.271 ± 0.0157 E-score
ATTCTTCA | 0.324 ± 0.0737 E-score
ACGAAATC | 0.477 ± 0.0103 E-score
ATCGAGAA | 0.236 ± 0.0184 E-score
ATATCTAG | 0.392 ± 0.0205 E-score
ATCTTATA | 0.342 ± 0.00345 E-score
ATCGCGAA | 0.323 ± 0.0256 E-score
AAATCCTA | 0.417 ± 0.00908 E-score
ATATCCGA | 0.4021 ± 0.00123 E-score

Sequence | binding signal
ATCAGATC | 0.35 ± 0.0204 E-score
AAATCAAG | 0.318 ± 0.0251 E-score
ATCTAAGA | 0.26 ± 0.0102 E-score
AGGGAATC | 0.477 ± 0.0128 E-score
ATTCTGTC | 0.335 ± 0.0209 E-score
ATCTCACC | 0.317 ± 0.00666 E-score
AATCCAAC | 0.348 ± 0.0137 E-score
AGATCCTG | 0.369 ± 0.0433 E-score
ATTCGCTG | 0.298 ± 0.0414 E-score
ATCCTCAT | 0.212 ± 0.0808 E-score
ATTCTGAC | 0.242 ± 0.101 E-score
AAGATTTC | 0.477 ± 0.00488 E-score
AATATGAT | 0.222 ± 0.00614 E-score
ATATCAAG | 0.298 E-score
AGGATCCG | 0.26 ± 0.0521 E-score
CAAATATA | 0.245 ± 0.00998 E-score
ACCAAAAT | 0.245 ± 0.0514 E-score
AATCTGTC | 0.391 ± 0.00978 E-score
ACAATCCC | 0.2757 ± 0.00233 E-score
ATTACGAC | 0.351 ± 0.0302 E-score
ATATGATA | 0.219 ± 0.000234 E-score
ATTTCGGC | 0.283 ± 0.0422 E-score
ATCCTAGA | 0.263 ± 0.0827 E-score
AGATATGG | 0.373 ± 0.0298 E-score
ATTCTATA | 0.284 ± 0.0791 E-score

Sequence | binding signal
AATCTTCC | 0.361 ± 0.0433 E-score
AGAAATCA | 0.3794 ± 0.00281 E-score
AAGTATCT | 0.249 ± 0.0273 E-score
ATAGAGAA | 0.231 ± 0.0678 E-score
ATTACATA | 0.267 ± 0.0926 E-score
ATCTGGGG | 0.27 ± 0.147 E-score
AAAGAATC | 0.432 ± 0.00665 E-score
AATCAAAC | 0.25 ± 0.0482 E-score
ATCGCAAT | 0.397 ± 0.0277 E-score
ATCTCAAT | 0.245 ± 0.0732 E-score
AATCATAC | 0.263 ± 0.039 E-score
AAAAATAT | 0.3 ± 0.0471 E-score
AAGGAAAT | 0.3484 ± 0.000416 E-score
ATATTCCG | 0.36 ± 0.00732 E-score
AATATCCG | 0.426 ± 0.013 E-score
AGATTTCC | 0.4969 ± 0.000664 E-score
CAATCAGC | 0.22 ± 0.0614 E-score
AATCCTGA | 0.399 ± 0.0138 E-score
AACGCAAT | 0.344 ± 0.0179 E-score
ACGCGAAT | 0.244 ± 0.0302 E-score
CAGATTCA | 0.293 ± 0.0151 E-score
AGTATCCA | 0.265 ± 0.00779 E-score
AATTATAA | 0.243 ± 0.0945 E-score
ATCGCGGC | 0.208 ± 0.0886 E-score
ACACAATA | 0.226 ± 0.0401 E-score

Sequence | binding signal
AAAAATCC | 0.437 ± 0.00502 E-score
AATCAGGC | 0.2903 ± 0.0023 E-score
ACAATCTA | 0.3803 ± 0.00317 E-score
ATAGAGAT | 0.276 ± 0.0241 E-score
AAAGGAAT | 0.27 ± 0.0558 E-score
ATCGAAAT | 0.387 ± 0.0408 E-score
ACGGGGAT | 0.214 ± 0.115 E-score
AAATCGAC | 0.341 ± 0.00515 E-score
ATACGCTA | 0.239 ± 0.0564 E-score
ATCTCCTA | 0.337 ± 0.0176 E-score
AATCTGGC | 0.416 ± 0.0222 E-score
AAATATCA | 0.367 ± 0.0296 E-score
ATCTGGAA | 0.351 ± 0.0575 E-score
ATTTCCGG | 0.295 ± 0.0475 E-score
ATCACACA | 0.274 ± 0.0193 E-score
AATCCTGT | 0.371 ± 0.0247 E-score
AGGGATTC | 0.359 ± 0.0107 E-score
ATGAGATA | 0.20921 ± 0.000115 E-score
ATATATAC | 0.227 ± 0.00145 E-score
AACTGATT | 0.296 ± 0.0177 E-score
AATAGATT | 0.406 ± 0.0231 E-score
AGATTCTA | 0.4515 ± 0.00133 E-score
CAATCTCA | 0.329 ± 0.0291 E-score
AGATTCGC | 0.482 ± 0.00816 E-score
AAATCCGA | 0.427 ± 0.0109 E-score

Sequence | binding signal
ATATTGCG | 0.328 ± 0.0285 E-score
ACAATCGA | 0.201 ± 0.0349 E-score
AATCCGGG | 0.368 ± 0.0574 E-score
AATCTACT | 0.406 ± 0.0108 E-score
AATATCGA | 0.326 ± 0.0506 E-score
ATCAGGAA | 0.288 ± 0.064 E-score
ATTCCCGA | 0.333 ± 0.0675 E-score
ATCGTGGA | 0.273 ± 0.0839 E-score
ATTATCTA | 0.201 ± 0.0162 E-score
AAATCTGC | 0.4558 ± 0.00312 E-score
ATCGCAAA | 0.234 ± 0.0734 E-score
AAATCCTC | 0.414 ± 0.051 E-score
AATCCCCT | 0.2621 ± 0.00234 E-score
AGAGATAC | 0.222 ± 0.0223 E-score
ATCGCATG | 0.29 ± 0.0714 E-score
ATTACATG | 0.293 ± 0.0579 E-score
AACAGAAT | 0.301 ± 0.106 E-score
ATAGCAAT | 0.321 ± 0.015 E-score
ATTACACC | 0.334 ± 0.0466 E-score
ATGATTGC | 0.33 ± 0.019 E-score
AACCAGAT | 0.301 ± 0.00304 E-score
AATCCTAT | 0.376 ± 0.0141 E-score

— article PMC5836133, “The intracellular immune receptor Rx1 regulates the DNA-binding activity of a Golden2-like transcription factor”
